The campaign covered roughly 3,200 compounds. About 110 (3.4%) showed an effect of 50% or more. This is one part of a sample in which strong results are shown more often than they occur.
Tested on: T1, V. cholerae SAD30
T1 construct: SAD30
Set-up: species or system S. aureus MSSA476 (TSB) or V. cholerae SAD30 (LB); 384-well bacterial growth screen at 25 uM, OD600 relative to DMSO control
Details: relative growth, OD600, LB; 25 µM; inhibitor

SMILES	% of control remaining [%]
CN(C)c1nc(N2CCOCC2)ncc1NC(=O)CCl [5-M22, 2-chloro-N-[4-(dimethylamino)-2-(morpholin-4-yl)pyrimidin-5-yl]acetamide]	105.916
CS(=O)(=O)Nc1ccc(C(=O)CCl)cc1 [10-D19, N-[4-(2-chloroacetyl)phenyl]methanesulfonamide]	31.3267
CC(Cl)C(=O)N(CCc1ccc(F)cc1F)C(C)C (stereo not drawn) [6-D18, 2-chloro-N-[2-(2,4-difluorophenyl)ethyl]-N-(propan-2-yl)propanamide]	71.5897
COc1ccc(NC(=O)C(C#N)=Cc2cnc3c(C)cccn23)cc1 [9-L03, 2-cyano-N-(4-methoxyphenyl)-3-{8-methylimidazo[1,2-a]pyridin-3-yl}prop-2-enamide]	95.7852
C=CC(=O)N1CC[C@H](NS(C)(=O)=O)C1 [2-H21, N-[(3S)-1-(prop-2-enoyl)pyrrolidin-3-yl]methanesulfonamide]	102.239
CC(Cl)C(=O)Nc1sccc1C(N)=O (stereo not drawn) [5-C21, 2-(2-chloropropanamido)thiophene-3-carboxamide]	107.429
COc1ccc(NC(=O)c2ccccc2NC(=O)CCl)cc1 [4-L05, 2-(2-chloroacetamido)-N-(4-methoxyphenyl)benzamide]	109.209
C=CC(=O)NCCC(=O)N1CCCN(c2cccnn2)CC1 [2-P16, N-{3-oxo-3-[4-(pyridazin-3-yl)-1,4-diazepan-1-yl]propyl}prop-2-enamide]	95.7541
O=C1C=CC(=O)N1c1ccc(F)c(Cl)c1 [10-D15, 1-(3-chloro-4-fluorophenyl)-2,5-dihydro-1H-pyrrole-2,5-dione]	25.716
CSc1cc(C(=O)CCl)ccc1NC(C)=O [10-H08, N-[4-(2-chloroacetyl)-2-(methylsulfanyl)phenyl]acetamide]	25.2484
CC(Cl)C(=O)N1CCCC(n2ccc(C(F)(F)F)n2)C1 (stereo not drawn) [7-A08, 2-chloro-1-{3-[3-(trifluoromethyl)-1H-pyrazol-1-yl]piperidin-1-yl}propan-1-one]	84.3218
C=CC(=O)NC(=O)NCc1ccccc1 [1-I04, 1-benzyl-3-(prop-2-enoyl)urea]	96.861
O=C(CCl)N(Cc1ccccc1)Cc1ccc(F)cc1 [5-I06, N-benzyl-2-chloro-N-[(4-fluorophenyl)methyl]acetamide]	81.2021
C=CC(=O)N(CCO)c1ccc(C(=O)O)cc1 [1-M10, 4-[N-(2-hydroxyethyl)prop-2-enamido]benzoic acid]	88.6398
O=C(CCl)NCCc1cccc(Cl)c1 [5-O05, 2-chloro-N-[2-(3-chlorophenyl)ethyl]acetamide]	115.33
C=CC(=O)N1CCC(C(=O)N[C@H]2CC[C@@H]2O)(c2ccccc2)CC1 (racemic) [3-G08, rac-N-[(1R,2R)-2-hydroxycyclobutyl]-4-phenyl-1-(prop-2-enoyl)piperidine-4-carboxamide]	93.3248
Cc1cc(C(=O)CCl)c(F)cc1F [10-O03, 2-chloro-1-(2,4-difluoro-5-methylphenyl)ethan-1-one]	34.9114
Cc1cc(C=C(C#N)C(N)=O)c(C)n1-c1cccc2ccccc12 [9-I12, 2-cyano-3-[2,5-dimethyl-1-(naphthalen-1-yl)-1H-pyrrol-3-yl]prop-2-enamide]	52.4133
C=CC(=O)N(Cc1ccc(F)cn1)c1cnn(C2CCCC2)c1C [1-D11, N-(1-cyclopentyl-5-methyl-1H-pyrazol-4-yl)-N-[(5-fluoropyridin-2-yl)methyl]prop-2-enamide]	86.846
N#CC(=Cc1ccc2ccccc2c1)C(=O)NC(N)=O [9-K10, {2-cyano-2-[(naphthalen-2-yl)methylidene]acetyl}urea]	87.0836
C=CC(=O)N(CCC(N)=O)C1CCOc2ccccc21 (stereo not drawn) [3-F13, N-(2-carbamoylethyl)-N-(3,4-dihydro-2H-1-benzopyran-4-yl)prop-2-enamide]	92.0897
O=C(c1ccccc1)c1cc(Cl)ccc1N1C(=O)C=CC1=O [10-M16, 1-(2-benzoyl-4-chlorophenyl)-2,5-dihydro-1H-pyrrole-2,5-dione]	57.9778
CCc1ccccc1NC(=O)CN(C)C(=O)CCl [6-L06, 2-chloro-N-{[(2-ethylphenyl)carbamoyl]methyl}-N-methylacetamide]	89.1838
O=C(CCl)c1ccc(C(F)(F)F)cc1 [10-B10, 2-chloro-1-[4-(trifluoromethyl)phenyl]ethan-1-one]	79.174
CC(C)NC(=O)C(C#N)=Cc1ccc(Cl)cc1 [9-C09, 3-(4-chlorophenyl)-2-cyano-N-(propan-2-yl)prop-2-enamide]	85.3161
Cc1cccc(NC(=O)NC(=O)CCl)c1C [4-D21, 3-(2-chloroacetyl)-1-(2,3-dimethylphenyl)urea]	104.033

SMILES	% of control remaining [%]
CC(Cl)C(=O)NC(C)(C)c1ccc(F)cc1F (stereo not drawn) [6-E21, 2-chloro-N-[2-(2,4-difluorophenyl)propan-2-yl]propanamide]	92.9756
O=C(CCl)N1CC(Cc2ccc(F)cc2F)C1 [5-G20, 2-chloro-1-{3-[(2,4-difluorophenyl)methyl]azetidin-1-yl}ethan-1-one]	89.2718
Cc1ccc(CC(=O)CCl)cc1 [10-O13, 1-chloro-3-(4-methylphenyl)propan-2-one]	100.058
Cn1cc(C(=O)CCl)nn1 [10-M19, 2-chloro-1-(1-methyl-1H-1,2,3-triazol-4-yl)ethan-1-one]	0
CC(C)N(Cc1ccc(N(C)C)cc1)C(=O)CCl [5-E06, 2-chloro-N-{[4-(dimethylamino)phenyl]methyl}-N-(propan-2-yl)acetamide]	100.2
C=CC(=O)NC(CO)c1ccnn1C (stereo not drawn) [2-D17, N-[2-hydroxy-1-(1-methyl-1H-pyrazol-5-yl)ethyl]prop-2-enamide]	92.203
COCCn1c(C)cc(C(=O)CCl)c1C [10-D13, 2-chloro-1-[1-(2-methoxyethyl)-2,5-dimethyl-1H-pyrrol-3-yl]ethan-1-one]	99.9026
C=CC(=O)NCc1cnc(-c2ccc(C(F)(F)F)cc2)s1 [1-C13, N-({2-[4-(trifluoromethyl)phenyl]-1,3-thiazol-5-yl}methyl)prop-2-enamide]	68.9088
C=CC(=O)NC(C)c1cn(-c2ccccc2)nn1 (stereo not drawn) [1-N04, N-[1-(1-phenyl-1H-1,2,3-triazol-4-yl)ethyl]prop-2-enamide]	110.893
CC(Cl)C(=O)N1N=C(c2ccc(Cl)cc2)CC1c1ccco1 (stereo not drawn) [5-H18, 2-chloro-1-[3-(4-chlorophenyl)-5-(furan-2-yl)-4,5-dihydro-1H-pyrazol-1-yl]propan-1-one]	49.4273
O=C(CCl)Cc1ccc(F)cc1 [10-G15, 1-chloro-3-(4-fluorophenyl)propan-2-one]	95.6945
O=C1C=CC(=O)N1c1cccc([N+](=O)[O-])c1 [10-P15, 1-(3-nitrophenyl)-2,5-dihydro-1H-pyrrole-2,5-dione]	35.6906
Cc1oc(C(N)=O)cc1C(=O)CCl [10-M05, 4-(2-chloroacetyl)-5-methylfuran-2-carboxamide]	20.4169
CC(C)NC(=O)C(C#N)=Cc1ccc(C(F)(F)F)cc1 [8-L13, 2-cyano-N-(propan-2-yl)-3-[4-(trifluoromethyl)phenyl]prop-2-enamide]	68.3209
O=C(CCl)Nc1c(Cl)cccc1C(F)(F)F [5-B04, 2-chloro-N-[2-chloro-6-(trifluoromethyl)phenyl]acetamide]	98.0141
C=CC(=O)NC1CN(S(=O)(=O)c2ccc3c(c2)OCCO3)C1 [2-E11, N-[1-(2,3-dihydro-1,4-benzodioxine-6-sulfonyl)azetidin-3-yl]prop-2-enamide]	95.7541
C=CC(=O)Nc1cccc(-c2cn(C)nn2)c1 [1-K14, N-[3-(1-methyl-1H-1,2,3-triazol-4-yl)phenyl]prop-2-enamide]	83.4081
CCc1ccc(NC(=O)C(C)Cl)cc1 (stereo not drawn) [4-L15, 2-chloro-N-(4-ethylphenyl)propanamide]	96.9592
Cn1cc(C(=O)CCl)cc1C(N)=O [10-J06, 4-(2-chloroacetyl)-1-methyl-1H-pyrrole-2-carboxamide]	97.5648
CC(Cl)C(=O)NCc1cc(-c2ccccc2)on1 (stereo not drawn) [7-A13, 2-chloro-N-[(5-phenyl-1,2-oxazol-3-yl)methyl]propanamide]	82.868
C=CC(=O)NCC(c1c(F)cccc1F)N1CC(C)OC(C)C1 (stereo not drawn) [1-I13, N-[2-(2,6-difluorophenyl)-2-(2,6-dimethylmorpholin-4-yl)ethyl]prop-2-enamide]	82.5112
O=C(CCl)c1sccc1Cl [10-K11, 2-chloro-1-(3-chlorothiophen-2-yl)ethan-1-one]	0
O=C(CCl)Nc1nccc(Cl)n1 [6-C19, 2-chloro-N-(4-chloropyrimidin-2-yl)acetamide]	88.7288
O=C1CCc2cc(C(=O)CCl)c(F)cc2N1 [10-O20, 6-(2-chloroacetyl)-7-fluoro-1,2,3,4-tetrahydroquinolin-2-one]	36.6258
O=C1C=CC(=O)N1c1ccc(F)cc1 [10-M10, 1-(4-fluorophenyl)-2,5-dihydro-1H-pyrrole-2,5-dione]	16.8323

— paper PMC11995724, “Antibiotic target discovery by integrated phenotypic and activity-based profiling of electrophilic fragments” (Cell chemical biology, 2025)
